Test results from paper PMC8136818, “Evolving origin-of-transfer sequences on staphylococcal conjugative and mobilizable plasmids—who’s mimicking whom?”.

T1: SmpO49 (Staphylococcus aureus plasmid pWBG749, UniProt UPI0001BEA96A 1-84)
T1 sequence: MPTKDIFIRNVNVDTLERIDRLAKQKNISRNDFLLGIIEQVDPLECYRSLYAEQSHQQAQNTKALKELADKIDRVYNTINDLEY

T2: SmpO45 (Staphylococcus aureus plasmid pWBG745, UniProt UPI0001BEA8D3 1-84)
T2 sequence: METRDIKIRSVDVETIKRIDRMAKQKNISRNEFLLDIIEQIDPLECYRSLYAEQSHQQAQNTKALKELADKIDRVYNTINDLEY

T3: SmpOUNa (plasmid pC02)
T3 chain: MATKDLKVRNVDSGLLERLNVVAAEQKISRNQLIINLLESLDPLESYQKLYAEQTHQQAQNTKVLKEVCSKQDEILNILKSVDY

T4: SmpO408 (Staphylococcus aureus M0408)
T4 chain: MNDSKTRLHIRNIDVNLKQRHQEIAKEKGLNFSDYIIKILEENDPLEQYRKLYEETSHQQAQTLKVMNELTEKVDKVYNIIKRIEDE

T5: SmpOSep (Staphylococcus epidermidis VCU120)
T5 chain: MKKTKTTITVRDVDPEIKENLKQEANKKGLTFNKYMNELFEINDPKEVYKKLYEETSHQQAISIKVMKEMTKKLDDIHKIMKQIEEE

T6: SmpO49-F7K (Staphylococcus aureus plasmid pWBG749, UniProt UPI0001BEA96A 1-84, F7K)
T6 sequence: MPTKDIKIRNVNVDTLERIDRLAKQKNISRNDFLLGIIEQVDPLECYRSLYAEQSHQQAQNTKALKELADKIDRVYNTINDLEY

B1: ossA49-15 (dsDNA)
DNA 1: TTTATGATATCACTTT
DNA 2: AAAGTGATATCATAAA
B2: ossA49-14 (dsDNA)
DNA 1: TTTATGATATCACAAT
DNA 2: ATTGTGATATCATAAA
B3: ossA45-3 (dsDNA)
DNA 1: ATAGTGGGGTCACTTT
DNA 2: AAAGTGACCCCACTAT
B4: OT49.11 (dsDNA)
DNA 1: CCGATGATAGCAAATTCCCCTTATGCTCTT
DNA 2: AAGAGCATAAGGGGAATTTGCTATCATCGG
B5: ossA45-2 (dsDNA)
DNA 1: AATGTGGGGTCACTTT
DNA 2: AAAGTGACCCCACATT
B6: OT45.4 (dsDNA)
DNA 1: TTTATTGTGGGGTCACTTTAAATTCTTTAA
DNA 2: TTAAAGAATTTAAAGTGACCCCACAATAAA
B7: ossA45-16 (dsDNA)
DNA 1: ATTGTGGGGTCACTTA
DNA 2: TAAGTGACCCCACAAT
B8: ossA49-13 (dsDNA)
DNA 1: TTTATGATATCAGTAT
DNA 2: ATACTGATATCATAAA
B9: ossA45-14 (dsDNA)
DNA 1: ATTGTGGGGTCACATT
DNA 2: AATGTGACCCCACAAT
B10: ossB45 (dsDNA)
DNA 1: AATATGGGGTCATATT
DNA 2: AATATGACCCCATATT
B11: OT45.3 (dsDNA)
DNA 1: GACACTATAGTTTATTGTGGGGTCACTTTA
DNA 2: TAAAGTGACCCCACAATAAACTATAGTGTC
B12: OT49.12 (dsDNA)
DNA 1: GATGATAGCAAATTCCCCTTATGCTCTTAC
DNA 2: GTAAGAGCATAAGGGGAATTTGCTATCATC
B13: OT45.9 (dsDNA)
DNA 1: TTGCCAGCCACCCCATAAAATATGGGGTCA
DNA 2: TGACCCCATATTTTATGGGGTGGCTGGCAA
B14: ossA49-1 (dsDNA)
DNA 1: ATTATGATATCACTAT
DNA 2: ATAGTGATATCATAAT
B15: ossA45 (dsDNA)
DNA 1: ATTGTGGGGTCACTTT
DNA 2: AAAGTGACCCCACAAT
B16: OTUNa For/Rev_15 (dsDNA)
DNA 1: TGGCTTCGCCAGATTACCCATTATAAAATG
DNA 2: CATTTTATAATGGGTAATCTGGCGAAGCCA
B17: OTUNa For/Rev_13 (dsDNA)
DNA 1: TTTAAAACCCTTGAAATATCTGGCTTCGCC
DNA 2: GGCGAAGCCAGATATTTCAAGGGTTTTAAA
B18: ossB408 (dsDNA)
DNA 1: TAATAGGTGGCAAATT
DNA 2: AATTTGCCACCTATTA
B19: ossA45-1 (dsDNA)
DNA 1: TTTGTGGGGTCACTTT
DNA 2: AAAGTGACCCCACAAA

Each binder was assayed against T1, SmpO49 (assay: SPR (ReDCaT); 150 mM NaCl; 10 mM HEPES, 3 mM EDTA, 0.05% Tween 20, NaCl 150 mM (SmpO49 screens), 300 mM (SmpO45, SmpO408, SmpOUNa screens) or 250 mM (Table S4); pH and temperature not stated; protein 1 uM; high values mean tight binding). Conditions: protein: recombinant; tags: His6-TEV, cleaved; chain copies: 4.
In short: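 Tag-cleaved protein, expressed in E. coli BL21(DE3)pLysS and purified by nickel-affinity and size-exclusion chromatography, was screened on a Biacore T200 SA chip by reusable DNA capture. OriT oligonucleotides were captured at 1 μM on Fc2, with a control linker on Fc1. Protein at 1 μM was injected at 30 μl/min (60 s contact, 60 s dissociation) in 10 mM HEPES, 150 mM NaCl, 3 mM EDTA, 0.05% Tween 20. DNA binding is reported as %Rmax.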

| Binder | binding signal |
| --- | --- |
| B1 | 26.8 ± 1.07 %Rmax |
| B2 | 24.9 ± 1.06 %Rmax |
| B4 | 0.467 ± 0.033 %Rmax |
| B8 | 18.1 ± 1.02 %Rmax |
| B12 | 0.431 ± 0.0378 %Rmax |
| B14 | 26.7 ± 1.94 %Rmax |

What follows are binders tested against T2, SmpO45 (assay: SPR (ReDCaT); 300 mM NaCl; 10 mM HEPES, 3 mM EDTA, 0.05% Tween 20, NaCl 150 mM (SmpO49 screens), 300 mM (SmpO45, SmpO408, SmpOUNa screens) or 250 mM (Table S4); pH and temperature not stated; protein 1 uM; high values mean tight binding). Conditions: protein: recombinant; tags: His6-TEV, cleaved; chain copies: 4.
In short: (§1)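 Protein with its tag removed was produced in E. coli BL21(DE3)pLysS and purified by nickel-affinity and then size-exclusion chromatography. On a Biacore T200 SA chip with reusable DNA capture, OriT oligonucleotides were captured at 1 μM on Fc2 and a linker alone on Fc1, and protein at 1 μM was injected at 30 μl/min with 60 s contact and 60 s dissociation in 10 mM HEPES, 300 mM NaCl, 3 mM EDTA, 0.05% Tween 20. DNA binding is given as %Rmax.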

| Binder | binding signal |
| --- | --- |
| B3 | 31.73 ± 0.268 %Rmax |
| B5 | 32.56 ± 0.0519 %Rmax |
| B6 | 29.4 ± 1.33 %Rmax |
| B7 | 43.4 ± 1.14 %Rmax |
| B9 | 38.9 ± 1.1 %Rmax |
| B11 | 29.5 ± 1.43 %Rmax |
| B13 | 0.769 ± 0.108 %Rmax |
| B15 | 36.5 ± 3.64 %Rmax |
| B19 | 42.58 ± 0.128 %Rmax |

The binders below were run against T2, SmpO45 (assay: SPR (ReDCaT); 250 mM NaCl; 10 mM HEPES, 3 mM EDTA, 0.05% Tween 20, NaCl 150 mM (SmpO49 screens), 300 mM (SmpO45, SmpO408, SmpOUNa screens) or 250 mM (Table S4); pH and temperature not stated; protein 1 uM; high values mean tight binding). Conditions: protein: recombinant; tags: His6-TEV, cleaved; chain copies: 4.

| Binder | binding signal |
| --- | --- |
| B10 | 21.6 %Rmax |
| B15 | 37.5 %Rmax |
| B18 | 0.4 %Rmax |

Target: T3, SmpOUNa
Assay: as above
Conditions: protein: recombinant; tags: His6-TEV, cleaved; chain copies: 4

| Binder | binding signal |
| --- | --- |
| B10 | 1.4 %Rmax |
| B15 | 7.1 %Rmax |

Target: T4, SmpO408
Assay: as above
Conditions: protein: recombinant; tags: His6-TEV, cleaved; chain copies: 4

| Binder | binding signal |
| --- | --- |
| B10 | 0.9 %Rmax |
| B15 | 10.7 %Rmax |
| B18 | 34.2 %Rmax |

Target: T5, SmpOSep
Assay: as above
Conditions: protein: recombinant; tags: His6-TEV, cleaved; chain copies: 4

| Binder | binding signal |
| --- | --- |
| B10 | 0.5 %Rmax |
| B15 | 2.9 %Rmax |

Each binder was assayed against T6, SmpO49-F7K in the same assay as above. Conditions: protein: recombinant; tags: His6-TEV, cleaved; chain copies: 4.

| Binder | binding signal |
| --- | --- |
| B10 | 26.1 %Rmax |
| B15 | 31.3 %Rmax |

Target: T3, SmpOUNa
Assay: SPR (ReDCaT); 300 mM NaCl; 10 mM HEPES, 3 mM EDTA, 0.05% Tween 20, NaCl 150 mM (SmpO49 screens), 300 mM (SmpO45, SmpO408, SmpOUNa screens) or 250 mM (Table S4); pH and temperature not stated; protein 1 uM; high values mean tight binding
Conditions: protein: recombinant; tags: His6-TEV, cleaved; chain copies: 4
In short: as §1

| Binder | binding signal |
| --- | --- |
| B16 | 5.46 ± 0.605 %Rmax |
| B17 | 2.14 ± 0.24 %Rmax |
